SKKanGAS inh: S. pyogenes SKKanGAS growth inhibitors in kanamycin, primary screen, streptokinase expression inhibitor project, SKKanGAS strain, BacTiter-Glo luminescence; 6 h; 300,000 compounds, 1.3% hits; inhibition, % at 7.5 µM; AID 1662, 2009;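 active means mean replicate score, as percent of positive control median, at least 50; inconclusive means mean below 50 but one replicate at or above 50; inactive means mean and every replicate below 50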;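 further: strain carries kanamycin resistance gene driven by streptokinase promoter and grows in 40 µg/ml kanamycin; loss of luminescence reflects streptokinase promoter inhibition or plain growth inhibition; 0% = median of DMSO wells and 100% = positive control at its reference dose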
Mdm2 MdmX PPI: inhibitors of human Mdm2-MdmX association, primary screen, cell-based, luminescence, split luciferase, SaOS-2, uHTS; Protein Mdm4 (Homo sapiens) + E3 ubiquitin-protein ligase Mdm2 (Homo sapiens), …; SaOS-2 split-luciferase Mdm2/MdmX complementation; inhibition, % at 8 µM; 330,000 compounds, 3% hits;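 active means inhibition of at least 50% at 8 µM in the primary screen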
Target sequence (O15151 whole entry, looked up): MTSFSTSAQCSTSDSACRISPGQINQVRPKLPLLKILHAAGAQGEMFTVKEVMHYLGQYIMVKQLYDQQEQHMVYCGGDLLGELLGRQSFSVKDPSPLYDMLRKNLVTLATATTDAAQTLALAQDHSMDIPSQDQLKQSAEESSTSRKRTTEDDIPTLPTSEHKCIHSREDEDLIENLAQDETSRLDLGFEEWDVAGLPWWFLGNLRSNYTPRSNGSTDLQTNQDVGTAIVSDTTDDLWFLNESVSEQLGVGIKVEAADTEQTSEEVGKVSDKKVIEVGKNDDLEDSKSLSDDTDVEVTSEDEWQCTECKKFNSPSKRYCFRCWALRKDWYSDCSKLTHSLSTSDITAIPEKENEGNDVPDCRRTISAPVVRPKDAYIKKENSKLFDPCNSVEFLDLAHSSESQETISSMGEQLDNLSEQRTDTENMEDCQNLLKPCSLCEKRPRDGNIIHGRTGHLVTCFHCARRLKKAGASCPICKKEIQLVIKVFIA
Target sequence (Q00987 whole entry, looked up): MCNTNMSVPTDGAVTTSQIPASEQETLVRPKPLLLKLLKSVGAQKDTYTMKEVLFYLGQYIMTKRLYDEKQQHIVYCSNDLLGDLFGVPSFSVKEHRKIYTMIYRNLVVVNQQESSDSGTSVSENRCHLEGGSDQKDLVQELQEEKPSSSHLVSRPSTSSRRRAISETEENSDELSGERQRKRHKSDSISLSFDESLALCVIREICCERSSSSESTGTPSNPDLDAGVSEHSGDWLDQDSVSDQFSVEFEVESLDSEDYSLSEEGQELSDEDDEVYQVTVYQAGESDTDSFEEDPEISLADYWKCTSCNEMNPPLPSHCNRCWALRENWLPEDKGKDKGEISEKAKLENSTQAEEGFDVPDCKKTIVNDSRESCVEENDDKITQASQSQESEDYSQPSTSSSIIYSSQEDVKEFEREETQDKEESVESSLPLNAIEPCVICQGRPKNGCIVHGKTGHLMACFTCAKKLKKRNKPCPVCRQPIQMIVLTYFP
Beta apoptosis: inhibitors of cytokine-induced beta cell apoptosis, primary screen, luminescence; INS-1E cytokine-induced death, ATP luminescence, 48 h; percent of positive-control rescue, neutral wells zero; protection from apoptosis, % (concentration not given with the values); 300,000 compounds, 0.8% hits; AID 435005, 2010;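 active means Every replicate reaches about 75%, or at least half do and their mean reaches it too, limit read from the data; inconclusive means At least half of replicates reach the limit but their mean does not; inactive means Under half of replicates reach the limit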;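 further: 0% = cytokine-treated negative control wells and 100% = positive control rescue; higher means more ATP so stronger rescue from cytokine killing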
NR3A LBD binder: binders of NR3A ligand-binding domain, primary screen, biophysical, differential scanning fluorimetry, uHTS; NR3A LBD differential scanning fluorimetry, Tm shift; 0% = protein alone, 100% = glycine-bound protein; 340,000 compounds, 2.5% hits; AID 1259313, 2017; Tm shift relative to glycine control, % at 25 µM;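 active means melting temperature shift of at least 10% of the positive control shift, at one fixed dose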
MPTP inh: mitochondrial permeability transition pore inhibitors, primary screen, biochemical, isolated mouse mitochondria, absorbance | inhibition, % at 10 µM | Ca2+ swelling absorbance, 30 min | 360,000 compounds, 1.4% hits;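 active means inhibition of 50% or more, scaled per plate between neutral and stimulator controls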;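 further: 0% = DMSO wells given calcium and 100% = 1 mM EGTA wells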
CSC inhib: cancer stem cell viability inhibitors, primary screen, luminescence; cancer stem cell-like cells viability; AID 2717, 2010; inhibition, % at 7.5 µM; 300,000 compounds, 1.1% hits; in the data active means inhibition above about 75%; inconclusive means no clear call, values can overlap the other calls; tested in HMLE shEcad cells
Mdm2 MdmX conf: Mdm2-MdmX complex disruptors, retested hits, confirmation, luminescence, single concentration. 10,000 compounds, 55% hits. inhibition, % at 8 µM. shares compounds with Mdm2 MdmX PPI. Mdm2-MdmX binding, luminescent assay; in the data active means inhibition above about 40%
Full FLuc ctr: full-length luciferase signal inhibition, confirmation, counter-screen for Mdm2/MdmX interaction inhibitor project, cell-based, single concentration, SaOS-2; shares compounds with Mdm2 MdmX PPI; inhibition, % at 8 µM; 6,200 compounds, 77% hits; SaOS-2 full-length luciferase counterscreen, luminescence;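 active means mean inhibition at 8 µM reaching about 37%, which flags the compound as non-specific, limit read from the data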;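 further: p53-null SaOS-2 cells with luciferase driven by a doxycycline-inducible promoter; compound on cells about two nights before reading with doxycycline added after day one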
Rh123 counter: fluorescence retest of MPTP screen hits in isolated mitochondria, single concentration. membrane potential, Rhodamine 123 fluorescence. 5,000 compounds, 78% hits. inhibition, % at 10 µM. shares compounds with MPTP inh; in the data active means inhibition above about 22%;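 further: 0% = DMSO vehicle and 100% = positive control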
MPTP abs DR: mitochondrial permeability transition pore inhibitors, dose response, biochemical, absorbance, uHTS hits. shares compounds with MPTP inh. isolated mitochondria swelling. IC50, µM. 780 compounds, 58% hits; in the data active means IC50 below about 20 µM
MPTP counter DR: fluorescent counter-screen in isolated mitochondria, dose response, counter-screen for MPTP inhibitor project, biochemical, fluorescence, uHTS hits | shares compounds with MPTP inh | 780 compounds, 49% hits | isolated mitochondria counterscreen, fluorescence read-out | IC50, µM; in the data active means IC50 below about 80 µM
Starred values were filed as active, the others as inactive; ? = inconclusive; · = no result shown. This is a sample that favours compounds with a hit; in the whole collection about 6.9% have one here.

SMILES	SKKanGAS inh	Mdm2 MdmX PPI	Beta apoptosis	NR3A LBD binder	MPTP inh	CSC inhib	Mdm2 MdmX conf	Full FLuc ctr	Rh123 counter	others
C=COC(=O)c1sc2nc(C)cc(C)c2c1N	4	-17	6	-1	-1	6	·	·	·
COc1ccc(NC(=S)NCCC2=CCCCC2)cc1OC	-1	-9	-2	-3	1	1	·	·	·
Clc1cccc(Nc2nc(-c3ccncc3)nc3ccccc23)c1	-3	93*	21	-7	69*	56	45*	18	83*
N=c1c(-c2nc3ccccc3[nH]2)cc(C(=O)c2cccs2)nn1-c1ccccc1	51*	56*	-6	-15	91*	-13	40	59*	39*
Cc1[nH]n(-c2ccccc2)c(=O)c1N=Nc1c(O)cc(S(=O)(=O)N(C)C)c2ccccc12	85*	82*	111*	3	81*	-3	80*	57*	42*
N=c1n(CCO)c2ccccc2n1CCOc1ccc(Cl)cc1Cl	-3	97*	10	-1	87*	12	42*	25	-4	MPTP abs DR=4*;MPTP counter DR=29*
Cc1ccc(-n2c(C)cc(C3=NNC(=NC4CC4)SC3)c2C)cc1C	6	69*	21	-4	79*	46	50*	120*	83*
O=C(Cc1ccc(Cl)cc1)Nc1ccc(-c2cc3ccccc3oc2=O)c(Cl)c1	23	59*	25	19*	64*	82*	62*	52*	71*
CNC[C@@H](Cc1ccccc1)NC[C@@H](CC1CCCCC1)NCCCc1ccccc1	64*	98*	110*	0	72*	111*	100*	52*	-17
CN(C)CCNC(=O)C1Cc2c(-c3ccccc3Oc3ccccc3)ccnc2O1 (centres undefined)	·	·	·	·	-2	·	·	·	·
COc1cccc(NC(=O)C2(C)CCN2CCc2ccccc2)c1 (centres undefined)	·	·	·	·	1	·	·	·	·
CCN(CC)S(=O)(=O)c1cc([N+](=O)[O-])ccc1NNC(=O)Nc1ccc(Cl)c(Cl)c1	48	91*	113*	18*	102*	-24	93*	52*	76*
COc1ccc(NS(=O)(=O)c2ccc(-c3cnc(C4CC4)o3)cc2)cc1OC	-4	57*	93*	0	92*	62	56*	47*	93*
CNC(=O)c1c(C)nn(-c2ccc(F)c(Cl)c2)c1-c1cc(C)on1	-1	-24	-2	1	2	-10	·	·	·
Cc1nc(NC(=O)CSc2nnc(-c3ccc4c(c3)OCO4)o2)c(Cl)cc1Cl	2	11	6	1	0	6	·	·	·
CSCCC(NS(=O)(=O)c1ccc(C)cc1C)C(=O)Nc1cccnc1 (centres undefined)	·	17	-2	1	-2	-2	·	·	·
CCOC(=O)c1ccc(-c2csc(NC(=O)CN3CCC(C)CC3)n2)cc1	19	21	2	-4	0	-1	·	·	·
CCOC(=O)Cc1nnc2c(Nc3ccc(Cl)cc3)nc3nonc3n12	?	92*	27	-6	94*	56	40*	44*	87*
CC(C)C[C@H](NC(=O)c1nc[nH]c1C(=O)N[C@@H](CC(C)C)C(=O)OC(C)(C)C)C(=O)OCc1ccccc1	58*	64*	?	-31	·	46	-11	·	·
Cc1ccc(-c2nc3ccc(Br)cn3c2Cc2cccc(F)c2)cc1	·	·	·	·	0	·	·	·	·
Cc1nnsc1C(=O)N/N=C/c1ccc2ccccc2c1O	56*	63*	125*	-4	56*	78*	75*	30	56*
O=C(Nc1ccc(Oc2ccc(Cl)cc2)c(Cl)c1)c1cc(I)cc(I)c1O	103*	100*	-2	31*	106*	100*	74*	56*	74*
CCOC(=O)c1cc(-c2ccccc2)sc1NC(=O)CC	-2	12	-4	2	0	7	·	·	·
C#CCOCCOCCOCCNc1nc(N2CCN(C(=O)Cn3cc(CCCN=C(N)N)nn3)CC2)nc(N2CCN(C(=O)[C@H]([C@@H](C)CC)n3cc(CCCCN)nn3)CC2)n1	·	-9	0	7	-1	-6	·	·	·
COc1ccc(C)cc1Nc1n[n+](-c2ccccc2)c(-c2c(OC)ccc3ccccc23)s1	·	92*	124*	-19	100*	87*	62*	29	105*
SMILES	SKKanGAS inh	Mdm2 MdmX PPI	Beta apoptosis	NR3A LBD binder	MPTP inh	CSC inhib	Mdm2 MdmX conf	Full FLuc ctr	Rh123 counter	others
FC(F)(F)Sc1ccc(NC(=S)NCc2ccccc2)cc1	15	79*	18	20*	84*	54	-2	·	73*
O=C(Nc1nc2ccccc2s1)C1CCN(S(=O)(=O)c2cc([N+](=O)[O-])ccc2Cl)CC1	25	96*	81*	4	95*	?	87*	38*	77*
CCC(NC(=O)Nc1nnc(C(F)(F)F)s1)(C(F)(F)F)C(F)(F)F	118*	91*	124*	1	101*	-17	90*	26	112*
Cc1c[n+](CC(=O)c2ccccc2)c(C)cn1	-6	-3	-3	-1	-1	-3	·	·	·
COc1ccc2ccccc2c1/C=N/NC(=O)c1ccc([N+](=O)[O-])cc1	4	8	-3	1	0	1	·	·	·
O=[N+]([O-])c1ccc(O)c(/C=N\N=C2c3ccccc3-c3ccccc32)c1	9	93*	8	14*	104*	18	91*	46*	93*

Screening results (PubChem BioAssay)
